# Screening results as filed in PubChem BioAssay.
# This is a sample that favours compounds with a hit; in the whole collection about 12% have one here.
# JMJD2A Tudor inh: qHTS Assay for Inhibitors of JMJD2A-Tudor Domain. Lysine-specific demethylase 4A (Homo sapiens), O75164. AlphaScreen JMJD2A-Tudor / H3K4me3 peptide binding. Potency, µM (highest dose often 114 µM), for the others: at the top dose activity change, negative = inhibition, actives largely listed as inhibitors. actives 4.4% (n = 390,000). AID 504339, 2011; note: potency is the fitted concentration of half-maximal effect; % is set by controls: 0 for no effect and ±100 for the full control effect; nearly all actives have a fitted effect of over 50% in size
# PLK1 PBD inh: qHTS for Inhibitors of PLK1-PDB (polo-like kinase 1 - polo-box domain): Primary Screen. actives 2.8% (n = 360,000). Potency, µM, without a hit: max response, negative = inhibition, usual class: inhibitors. Serine/threonine-protein kinase PLK1 (Homo sapiens), P53350. Plk1 PBD binding of FITC phosphopeptide, fluorescence polarization; note: potency is the fitted concentration of half-maximal effect; series mostly up to about 57 µM; % is set by controls: 0 for no effect and ±100 for the full control effect; nearly all actives have a fitted effect of over 65% in size
# PI5P4Ka inh: qHTS for Inhibitors of phosphatidylinositol 5-phosphate 4-kinase (PI5P4K). Phosphatidylinositol 5-phosphate 4-kinase type-2 alpha (Homo sapiens), P48426. PI5P4Kalpha enzyme, ADP-Glo luminescence, 60 min; stronger effect = lower value. max response, %. actives 1.2% (n = 330,000). AID 652105, 2013; active = max response of -50% or lower; inconclusive = between -30% and -50%; inactive = -30% or higher; note: value at the top dose of about 77 µM; % is set by controls: 0 for no effect and ±100 for the full control effect
# Target sequence (P48426 whole entry, looked up): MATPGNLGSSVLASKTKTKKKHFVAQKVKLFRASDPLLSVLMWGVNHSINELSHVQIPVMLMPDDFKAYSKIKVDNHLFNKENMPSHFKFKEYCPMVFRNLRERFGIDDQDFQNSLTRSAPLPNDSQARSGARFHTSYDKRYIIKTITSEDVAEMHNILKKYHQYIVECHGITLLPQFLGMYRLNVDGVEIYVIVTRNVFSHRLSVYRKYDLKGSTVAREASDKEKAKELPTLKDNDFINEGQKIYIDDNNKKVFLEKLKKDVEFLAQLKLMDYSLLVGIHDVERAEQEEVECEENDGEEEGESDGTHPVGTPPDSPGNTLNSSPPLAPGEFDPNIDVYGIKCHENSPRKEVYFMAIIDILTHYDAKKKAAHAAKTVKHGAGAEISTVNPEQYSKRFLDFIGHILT
#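 Reactions run in 0.038 M HEPES pH 7.4, 0.28 mM EGTA, 0.1% CHAPS and 5% DMSO, with PI5P4Kalpha, substrate, compound and 5 microM ATP final, one hour at room temperature. Readout is ADP-Glo luminescence.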
# G9a block: qHTS Assay for Inhibitors of Histone Lysine Methyltransferase G9a; Histone-lysine N-methyltransferase EHMT2 (Homo sapiens), Q96KQ7; G9a H3K9 monomethylation, AlphaScreen, 2 h; Potency, µM (series often up to 102 µM), for inactives: top-dose activity, negative = inhibition, most hits filed as inhibitors; actives 8.8% (n = 350,000); note: potency is the fitted concentration of half-maximal effect; % is set by controls: 0 for no effect and ±100 for the full control effect; nearly all actives have a fitted effect of over 75% in size
#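 Quantitative HTS format: methyltransferase activity on a biotin-tagged H3K9 peptide is measured by AlphaScreen, using a rabbit anti-monomethyl-H3K9 antibody with streptavidin donor and anti-IgG acceptor beads. Final levels are 20 nM enzyme, 500 nM peptide, 20 uM SAM; 2 h RT.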
# HP1b chromo inh: HTS for Inhibitors of HP1-beta Chromodomain Interactions with Methylated Histone Tails. Chromobox protein homolog 1 (Homo sapiens), P83916. AlphaScreen HP1-beta / biotin-H3K9me3 peptide binding. Potency, µM (highest dose often 114 µM), for inactives: top-dose activity change, negative = inhibition, hits mostly inhibitors. actives 0.56% (n = 390,000). AID 540317, 2011; note: potency is the fitted concentration of half-maximal effect; nearly all actives have a fitted effect of over 70% in size
#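 AlphaScreen: HP1-beta (50 nM) preformed 30 min with biotin-H3(1-18)K9me3 peptide (50 nM) in PBS pH 7.4, 0.01% Tween-20. Compound added for 30 min at RT, then streptavidin donor/nickel chelate acceptor beads (10 ug/mL) for 30 min.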
# BAZ2B inh: qHTS Assay for Inhibitors of BAZ2B | Bromodomain adjacent to zinc finger domain protein 2B (Homo sapiens), Q9UIF8 | AlphaScreen BAZ2B-H3K14Ac peptide displacement | Potency, µM (titrated, usually from 114 µM), for inactives: at the top dose activity change, negative = inhibition, actives largely listed as inhibitors | actives 4.4% (n = 360,000); note: potency is the fitted concentration of half-maximal effect; % is set by controls: 0 for no effect and ±100 for the full control effect; nearly all actives have a fitted effect of over 60% in size
#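 In this displacement format the biotinylated H3(5-23) peptide acetylated at Lys14 serves as ligand at 50 nM, with BAZ2B at 50 nM in PBS pH 7.4 containing 0.01% Tween-20. Donor and acceptor beads are 10 ug/mL final.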
# The depositor's hits bear a star; u = inconclusive; x = no result given; [ ] = remark or other dose. Unless noted, calls come from the whole dose curve; as a rule, active = well fitted curve in the direction sought with a large enough effect; inconclusive = small, poorly fitted or top-dose-only effect, or another doubt; inactive = no such curve, though single readings can be large; an effect the other way counts as inactive or inconclusive.
SMILES,JMJD2A Tudor inh,PLK1 PBD inh,PI5P4Ka inh,G9a block,HP1b chromo inh,BAZ2B inh
CCOc1cc(/C=C2\SC(=S)N(NS(=O)(=O)c3ccccc3)C2=O)ccc1O,-27%,13%,-67*,-1%[2.33 µM],2%,u
CC(=O)c1cccc(NC(=O)/C(=C\c2cccnc2)NC(=O)c2ccco2)c1,-1%,-3%,0,-37%,24%,-29%
CN(C)CCCCOc1ccc(F)cc1,0.89µM*,u,1,8.9µM*,u,79µM*
O=C(CNC(=O)c1ccccc1)N[C@H](C(=O)Nc1cc(C(F)(F)F)ccc1Cl)c1ccccc1,-28%,x,x,x,x,x
CN1C(=O)c2ccc(NC(=O)c3c(C(=O)O)cccc3[N+](=O)[O-])cc2C1=O,-8%,-14%,-4,40µM*,16%,2%
COc1cc(CN(C(=O)c2ccccc2[N+](=O)[O-])c2ccccn2)cc(OC)c1OC,0%,x,x,6%[59 µM],58%,-10%
COc1ccc(N2CCN(C(=O)Cc3ccc(OC)c(OC)c3)CC2)cc1,13µM*,24µM*,u,3%[59 µM],-19%,8%[0.457 µM]
COc1ccc(-c2cc3nc[nH]c(=O)c3s2)cc1,-6%,-5%,-12,-2%,19%,7%
C/C(=N/Nc1ccc(C(=O)O)cc1)c1ccc2c(c1)Nc1ccccc1S2,u,30µM*,-23,x,u,x
Cc1cccc(Nc2nc(N)nc(CN3CCN(c4ccccc4)CC3)n2)c1,56µM*,-6%,-5,u,u,-112%
Cc1cc(C)nc(SCNC(=O)c2ccccc2)n1,u,-22%,x,10µM*,45%,-13%
COc1ccc(Cl)cc1NC(=O)CN1CCC(NC(=O)C2CC2)CC1,3%,-14%,-2,2%,-16%,12%
C=CCn1c(=S)[nH]c2sccc2c1=O,u,-18%,-21,13µM*,15%,3%
COc1ccccc1N1CCN(C(=O)c2cnn(-c3cccc(Cl)c3)c2C2CCN(C(=O)OC(C)(C)C)CC2)CC1,u,x,x,-31%[59 µM],-7%,-15%[57.1 µM]
Cn1c(CN2CCOCC2)c(C#N)c2ccccc21,1%,-9%,x,32µM*,30%,3%
COc1ccccc1N1CCN(C2CCN(S(=O)(=O)c3ccc(C)cc3)CC2)CC1,-14%,-16%,1,16%[59 µM],-2%,-30%
Cc1c(N=Nc2c(-c3ccc([N+](=O)[O-])cc3)[nH]n(C(N)=S)c2=O)cccc1[N+](=O)[O-],u,u,-62*,50µM*,u,u
